Screening data deposited in PubChem BioAssay by National Center for Advancing Translational Sciences (NCATS).
Sm TGR inh – S. mansoni TGR enzyme inhibition | hit rate 3% among 360,000 | purified TGR, DTNB reduction, TNB absorbance 405 nm | Q962Y6 | Potency, µM (highest dose often 114 µM), inactives show at the highest dose activity change, negative = inhibition, hits mostly inhibitors | AID 485364; also: potency is read from the fitted curve at half-maximal effect; nearly all actives have a fitted effect of over 60% in size
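Kinetic colorimetric format: TGR-catalysed, NADPH-driven DTNB reduction monitored via TNB absorbance. Enzyme dispensed at 20 nM; compound exposure 15 min at room temperature before reaction start.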
FMDV antiviral – antivirals against foot and mouth disease virus | hit rate 1.2% among 410,000 | Potency, µM (doses to about 57.9 µM), for inactives: top-dose activity change, negative = inhibition, usual class: inhibitors | FMDV antiviral cell-based qHTS; calls by dose curve; tested in HEK293T cells; also: read-out not given here; potency is read from the fitted curve at half-maximal effect; nearly all actives have a fitted effect of over 45% in size
HCMV inh – blocks human cytomegalovirus replication; HFF cells, HCMV-luciferase reporter, 72 h; hits give low values; activity change, negative = inhibition, % at 57.5 µM; hit rate 4.5% among 410,000; AID 1259415; in the data active = activity change below about -60%; inconclusive = no clear call, values can overlap the other calls; inactive = above about -39%
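Steps: HFFs plated, 16 h 37C; compounds added; HCMV-luciferase added to MOI 1 PFU/cell; 72 h 37C; OneGlo reagent, 5 min room temperature; luminescence read, normalized to controls.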
Tb PYK inh – inhibitors of Trypanosoma brucei pyruvate kinase; Potency, µM (series often up to 76.8 µM), inactives show at the top dose activity, negative = inhibition, usual class: inhibitors; hit rate 0.12% among 410,000; Q57TT1; TbPYK enzyme, Kinase-Glo Plus ATP luminescence, 45 min; also: potency is read from the fitted curve at half-maximal effect; nearly all actives have a fitted effect of over 50% in size
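Readout: single end-point luminescence (Kinase-Glo Plus, 10 min). Reaction conditions were TbPYK/substrate plus 130 uM ADP, 45 min at RT, pH 7.2 TEA buffer. No-enzyme wells served as controls, and data were normalized before concentration-response fitting.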
FBPA Giardia inh – blocks Giardia fructose-bisphosphate aldolase activity; purified Giardia FBPA; AID 2451; hit rate 0.71% among 290,000; A8B2U2; Potency, µM (titrated, usually from 59.6 µM), for the others: top-dose activity, negative = inhibition, actives largely listed as inhibitors; also: potency is read from the fitted curve at half-maximal effect; nearly all actives have a fitted effect of over 55% in size
Target sequence (A8B2U2 whole entry, looked up): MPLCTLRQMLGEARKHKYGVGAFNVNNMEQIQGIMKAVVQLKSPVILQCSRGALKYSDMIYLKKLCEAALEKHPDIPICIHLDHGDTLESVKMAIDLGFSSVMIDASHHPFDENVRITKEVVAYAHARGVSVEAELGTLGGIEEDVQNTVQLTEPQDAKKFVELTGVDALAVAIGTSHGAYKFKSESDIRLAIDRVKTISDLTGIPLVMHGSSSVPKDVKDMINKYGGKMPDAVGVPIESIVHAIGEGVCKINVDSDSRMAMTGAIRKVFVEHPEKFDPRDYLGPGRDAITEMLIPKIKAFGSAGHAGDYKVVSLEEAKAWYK
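40 nM FBPA preincubated 10 min at RT with compound (up to 57.5 uM final), then substrate plus GAPDH/TPI/NAD/arsenate coupling and diaphorase/resazurin added. Fluorescence read after 20 min at RT, 525/598 nm.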
RE007 growth inh – less growth of the S. pombe RE007 Vpr strain; S. pombe RE007 Vpr strain, BacTiter-Glo ATP luminescence, 24 h; Potency, µM (series often up to 92.2 µM), without a hit: at the highest dose activity change, negative = less growth, hits mostly inhibitors; hit rate 0.21% among 360,000; active = well fitted falling curve with a large enough effect; inconclusive = small, poorly fitted or top-dose-only effect; inactive = no such curve, though single readings can be large or run the other way; also: potency is read from the fitted curve at half-maximal effect; nearly all actives have a fitted effect of over 50% in size
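Fission yeast RE007 carrying one integrated HIV-1 vpr copy, seeded at OD 0.01 in PMG+AL medium with 23 nL pinned compound. Grown 24 h at 30 degrees; viability read by BacTiter-Glo luminescence after 5 min.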
* hit, by the source's call; ? = inconclusive; . = no result shown; + = active, no number; ! = not confirmed by another sample; [ ] = another dose, or the depositor's remark. Compounds with a hit are over-represented: about 7.7% of the library has one in this group of screens. Unless noted, calls follow the shape of the dose curve; as a rule, active = well fitted curve in the direction sought with a large enough effect; inconclusive = small, poorly fitted or top-dose-only effect, or another doubt; inactive = no such curve, though single readings can be large; an effect the other way counts as inactive or inconclusive. % is scaled to controls: 0 for no effect and ±100 for the full control effect.

SMILES	Sm TGR inh	FMDV antiviral	HCMV inh	Tb PYK inh	FBPA Giardia inh	RE007 growth inh
Cc1ccc(-n2cccn2)c(CN2CCCC(C(=O)c3ccc4c(c3)OCO4)C2)c1 (stereo unspecified)	4%	-23%	-73*	2%	9%	-10%
CC(C)N(C(=NCc1ccccc1)NC(=O)c1ccccc1)C(C)C	-1%	47%	-89*	-5%	.	2%
C=C1C(=O)[C@@]23C[C@H]4[C@@H]5[C@@]6(C)CCC[C@@]57[C@@H]2[C@@H](O)[C@@H]1C[C@H]3[C@H]7N4C6	.	25µM*	-77*	1%	.	0%
CCc1ccc2[nH]c(=O)c(CN(CC3CCCO3)C(=S)NCc3ccco3)cc2c1 (stereo unspecified)	-20%	-14%	-19	-14%	-14%	12%
COc1ccc(N(Cc2cccs2)C(=O)COc2cc(C)c(Cl)c(C)c2)cc1	-1%	?	-99*	2%	.	.
Cc1cc(Nc2nc3ccccc3nc2Cl)n(-c2ccccc2C)n1	-3%	.	?	2%	5%	9%
O=C(COc1ccc(Br)cc1Cl)NC(=S)Nc1ccccn1	-3%	-2%	-16	7%	?	14%
Cc1ccc(F)c(NC(=O)/C(C#N)=C(\O)c2ccc(C(C)(C)C)cc2)c1	-2%	19%	-63*	3%	-8%	11%
O=C(CCl)Nc1c2c(nn1-c1ccccc1)CSC2	10µM*	?	?	-17%	-10%	0%
O=C1c2ccccc2C(=O)C1c1ccc(O)cc1	-22%	4%	-61*	-21%	4%	-26%
CC(=O)C1=C(O)C2(C)c3c(O)c(C)c(O)c(C(C)=O)c3OC2CC1=O (stereo unspecified)	.	10µM*	?	2%	.	9%
CCOc1ccc(CCNC(=O)Cn2nc(C)c3c(C)n(-c4ccccc4)nc3c2=O)cc1OCC	-13%	?	-25	-1%	5%	-27%
COc1ccc(S[C@]2(c3nc(C)no3)CC(=O)N(c3ccc(Cl)cc3)[C@@H]2c2ccc(OC)cc2)cc1	.	.	9	.	.	.
CCCCNC(=O)C1CCC(Cn2c(=O)c3sccc3n(CC(=O)N3CCCC3)c2=O)CC1 (stereo unspecified)	5%	0%	-4	-12%	.	.
C#CCOCCOCCOCCNc1nc(N2CCN(C(=O)[C@H](CCCCN)n3cc([C@@H](N)[C@H](C)CC)nn3)CC2)nc(N2CCN(C(=O)[C@H](CCCCN)n3cc([C@@H](N)CC(N)=O)nn3)CC2)n1	.	-15%	11	-2%	.	-1%
Cc1ccc(S(=O)(=O)OC[C@@H]2CN3[C@H](c4ccc(Br)cc4)[C@H](C)CC[C@H]3C(=O)O2)cc1	.	.	.	.	-5%[12.9 µM]	.
COc1cccc(NC(=O)CN(c2cccc(C(F)(F)F)c2)S(C)(=O)=O)c1	-10%	-7%	11	0%	-7%	12%
NCCCC[C@H](NC(=O)[C@@H](Cc1ccccc1)NC(=O)[C@H](Cc1c[nH]c2ccccc12)NC(=O)[C@@H](CCCCN)NC(=O)[C@@H](Cc1c[nH]c2ccccc12)NC(=O)[C@@H](N)Cc1cnc[nH]1)C(N)=O	.	.	.	.	2%	.
COc1ccc(CCNc2nc(-c3ccc(NC(C)=O)cc3)cs2)cc1OC	6%	25µM*	-12	-4%	-6%	-9%
Cc1ccc(Cl)cc1N1CCN(C(=O)CN(C2CCCCC2)S(C)(=O)=O)CC1	9%	14µM*	-24	4%	1%	1%
COc1ccc(N2CCCC2)c(NC(=O)c2ccc([N+](=O)[O-])o2)c1	?	?	18	-7%	-9%	-26%
CC(CC(c1ccccc1)c1ccccc1)NC(C)(C)C (stereo unspecified)	.	.	-20	0%	.	.
Cc1ccccc1NC(=S)NC(=O)C1CCCCC1	14µM*	27%	43	-8%	.	-25%
CCC(Cn1nnc2ccccc2c1=O)NC(=O)Nc1cc(C)cc(C)c1 (stereo unspecified)	-4%	7%	106	-1%	.	.
Cc1ccc(C)c(S(=O)(=O)NCC(c2ccco2)S(=O)(=O)c2ccc(F)cc2)c1 (stereo unspecified)	0.35µM*	27%	-35	1%	.	.
SMILES	Sm TGR inh	FMDV antiviral	HCMV inh	Tb PYK inh	FBPA Giardia inh	RE007 growth inh
Cc1ccc(C)c(SCC(=O)NNC(=O)c2csc(N3CCOCC3)n2)c1	0%	2%	-62*	-3%	.	-10%
COc1ccc(OC)c(NC(=O)C(C)n2nc(C)c3c(C)n(-c4ccccc4)nc3c2=O)c1 (stereo unspecified)	-2%	-10%	-25	-16%	.	.
OCC#Cc1ncc(C(F)(F)F)cc1Cl	45µM*	-17%	7	-10%	5%	-16%
COCC(C)N1C(=O)Cc2c1nc(N)c1c(N)nc(N3CCN(c4ccccc4F)CC3)c(C#N)c21 (stereo unspecified)	-3%	32µM*	?	-7%	-30%	22%
CCCNC1=C(C)C(=O)C2=C(C1=O)C(COC(N)=O)[C@]1(OC)C3NC3CN21 (stereo partly specified)	35µM*	-3%	-69*	1%	?	0%
CCCCNC(=O)c1ccc(CNc2c(N3CCC(C(=O)OCC)CC3)c(=O)c2=O)cc1	4%	-4%	-61*!	-6%	-10%	-5%
Cc1ccc(CCNC(=O)c2sc3nc4n(c(=O)c3c2C)CCCC4)cc1	-5%	-14%	-9	1%	.	.
O=[N+]([O-])c1cc2cccnc2c2ncccc12	-11%	-20%	-97*	-1%	?	-16%
Fc1ccc(C(c2nnnn2Cc2cccs2)N2CCN(c3ccccc3)CC2)cc1 (stereo unspecified)	-1%	0%	28	1%	-14%	-5%
CCn1cc(C(=O)NCCc2ccc(OC)c(OC)c2)c(=O)c2cc(S(=O)(=O)N(C)C3CCCCC3)ccc21	5%	-11%	-72*	-7%	.	.
CNC(=O)c1cccc(-n2c(C)nc3cccnc32)c1C	-1%	-3%	+	-2%[15.4 µM]	.	.
C/C(=N\NC(=O)c1c(C)nc2ccccn12)c1ccc(O)cc1O	-13%	3%	-82*	-1%	8%	-3%
COc1cccc2cc(-c3nc4sc5c(c4c(=O)[nH]3)CCC(C(C)(C)C)C5)c(=O)oc12 (stereo unspecified)	-1%	1%	-10	5%	.	.
COCC(=O)N1CCC2(CCN(Cc3ccccc3)CC2)CC1	.	-17%	.	-3%	1%	.
N#C[C@H]1C[C@H]2C[C@@H]2N1C(=O)[C@@H](N)C12CC3CC(CC(O)(C3)C1)C2	.	.	.	-2%	.	.
COC(=O)c1cc2c(c3c4ccccc4n(S(=O)(=O)c4ccc(OC)cc4)c13)C(=O)N(Cc1ccco1)C2	.	.	132	.	.	.
Cc1ccc(C(=O)NC(=C(Cl)Cl)S(=O)(=O)c2ccc(Cl)cc2)cc1	.	?	-11	0%	3%	0%
COc1ccccc1-n1cnnc1SCC(=O)Nc1cccc(S(=O)(=O)N2CCCCC2)c1	0%	.	-68*	.	4%	.
OCCN1CCN(CC(O)COC(c2ccc(F)cc2)c2ccc(F)cc2)CC1 (stereo unspecified)	-20%	-2%	-16	18%	?	-13%
COc1ccc(-c2csc(NC(=O)C3CC(=O)N(Cc4ccco4)C3)n2)cc1 (stereo unspecified)	35µM*	?	-5	3%	-5%	-5%
O=C(O)c1ccc(NCc2ccncc2)cc1	-15%	-14%	-19	10%	-4%	-6%
